{"source": "PubChem BioAssay AID602281", "about": "(The Scripps Research Institute Molecular Screening Center, 2012)", "note": "Among all 360,000 compounds or so, about 2,900 (0.81%) were called active. This is one part of a sample in which actives are shown more often than they occur. Values without a mark were called inactive.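 How the source made its calls: active means inhibition above the mean inhibition across every tested compound plus 3 SD (cut at about 22% in these data); inactive means the rest.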", "data": [{"target": "Perilipin-5 (Homo sapiens) + 1-acylglycerol-3-phosphate O-acyltransferase ABHD5 (Homo sapiens) (UniProt Q00G26+Q8WTS1)", "sequence (Q00G26 whole entry, looked up)": "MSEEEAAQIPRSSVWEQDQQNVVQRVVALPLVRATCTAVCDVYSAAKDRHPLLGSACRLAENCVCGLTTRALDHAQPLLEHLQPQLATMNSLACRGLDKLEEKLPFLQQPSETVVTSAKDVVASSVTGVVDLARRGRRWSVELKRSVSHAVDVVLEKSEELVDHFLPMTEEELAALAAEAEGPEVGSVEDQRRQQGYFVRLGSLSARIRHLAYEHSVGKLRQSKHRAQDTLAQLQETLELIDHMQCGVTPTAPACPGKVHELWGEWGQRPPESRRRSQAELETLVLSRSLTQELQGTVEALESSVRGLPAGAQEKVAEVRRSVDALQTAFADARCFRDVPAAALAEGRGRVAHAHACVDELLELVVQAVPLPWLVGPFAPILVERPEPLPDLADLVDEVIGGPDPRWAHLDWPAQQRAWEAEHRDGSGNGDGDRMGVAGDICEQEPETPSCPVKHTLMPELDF", "sequence (Q8WTS1 whole entry, looked up)": "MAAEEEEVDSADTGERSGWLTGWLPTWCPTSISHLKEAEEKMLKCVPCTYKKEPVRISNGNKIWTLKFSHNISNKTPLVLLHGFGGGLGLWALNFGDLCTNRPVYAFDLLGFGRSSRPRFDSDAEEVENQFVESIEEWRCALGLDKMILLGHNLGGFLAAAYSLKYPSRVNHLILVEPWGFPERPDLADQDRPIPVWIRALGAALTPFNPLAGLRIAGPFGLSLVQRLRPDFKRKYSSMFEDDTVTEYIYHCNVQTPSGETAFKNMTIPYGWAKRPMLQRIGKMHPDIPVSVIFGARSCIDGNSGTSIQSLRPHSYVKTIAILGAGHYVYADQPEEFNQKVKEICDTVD", "experiment": "ABHD5-PLIN5 interaction inhibitors, primary screen, cell lysate, split luciferase complementation, luminescence (AID 602281);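 further: 0% = DMSO only wells and the 100% control is not disclosed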", "conditions": "Split G. princeps luciferase complementation, 4 h, at 4 µM, hits give high values", "values": [{"compound": "COc1cc(NC(=S)NCCSc2ccc(C)cc2)cc(OC)c1", "inhibition": "-1.88%"}, {"compound": "O=C(Cn1cc(C(=O)C2CC2)c2ccccc21)Nc1ccccc1Cl", "inhibition": "-0.4%"}, {"compound": "CC(=O)Nc1ccc(NC(=O)c2ccc3c(c2)C(=O)N(c2ccccc2C)C3=O)cc1", "inhibition": "6.37%"}, {"compound": "O=C(Cn1nc(C(=O)O)c2ccccc2c1=O)Nc1ccc(F)cc1", "inhibition": "4.56%"}, {"compound": "COCCNC(=O)Nc1ccc2nc(-c3ccco3)c(-c3ccco3)nc2c1", "inhibition": "22.6% (active)"}, {"compound": "CC(=O)c1ccc(N2CCN(S(=O)(=O)c3c(C)[nH]c(=O)[nH]c3=O)CC2)cc1", "inhibition": "1.36%"}, {"compound": "CCCC(C(=O)OCCN(CC)CC)(c1ccccc1)c1ccccc1", "inhibition": "6.21%"}, {"compound": "Cc1ccc2c(c1)N(CC(=O)N1CCCc3ccccc31)C(=O)C(C)O2", "note": "(configuration not stated)", "inhibition": "5.29%"}, {"compound": "Cc1cccc(C)c1NC(=O)C(Cl)C(=O)c1ccccc1", "note": "(configuration not stated)", "inhibition": "38.3% (active)"}, {"compound": "Cc1ccc(NC(=O)Cn2c(C)csc2=O)cc1", "inhibition": "0%"}, {"compound": "CCCn1c(SCC(=O)Nc2c(C)cccc2C)nnc1C(C)C", "inhibition": "5.88%"}, {"compound": "Cc1ccc(C(=O)NCC(=O)OCC(=O)Nc2cccc(S(=O)(=O)N3CCCC3)c2)cc1C", "inhibition": "-2.63%"}, {"compound": "COc1ccc(C2OC(CCc3ccccc3)Cc3[nH]c(=S)[nH]c(=O)c32)cc1", "note": "(configuration not stated)", "inhibition": "-6.49%"}, {"compound": "CCN(C(=O)COC(=O)c1cc(NS(=O)(=O)c2ccc(Cl)c([N+](=O)[O-])c2)ccc1O)C1CCCCC1", "inhibition": "-3.6%"}, {"compound": "NS(=O)(=O)c1ccc(CNC(=O)c2cc(S(=O)(=O)N3CCOCC3)ccc2N2CCCC2)cc1", "inhibition": "4.8%"}, {"compound": "Cc1ccc(CS(=O)(=O)CCC(=O)NC2CC2)cc1", "inhibition": "0.91%"}, {"compound": "Cc1nc2ccccn2c1C(=O)NN=C1CCN(C)CC1", "inhibition": "-0.19%"}, {"compound": "CCc1ccccc1S(=O)(=O)Cc1ccc(C(=O)NCCc2ccccc2)o1", "inhibition": "0.54%"}, {"compound": "COc1cccc2cc(C(C)N(CCCN3CCOCC3)C(=O)Nc3ccc(Cl)cc3)oc12", "note": "(configuration not stated)", "inhibition": "7.7%"}, {"compound": "O=C(COc1nsnc1N1CCOCC1)Nc1ccccc1Cl", "inhibition": "0.63%"}, {"compound": "Cc1ccn2cc(-c3nonc3C)cc2c1", "inhibition": "-1.69%"}, {"compound": "Cn1c(=S)sc2ccc3ccccc3c21", "inhibition": "1.97%"}, {"compound": "NC(=O)c1nsc(C(=O)N(CC(=O)NCc2ccc(F)cc2)Cc2ccco2)c1N", "inhibition": "36% (active)"}, {"compound": "CCOCCOC(=O)C1=C(C)N(C)C(=O)NC1c1ccccc1F", "note": "(configuration not stated)", "inhibition": "2.63%"}, {"compound": "COc1ccc(C2OC(=O)CC2C(=O)NC(C)C)cc1", "note": "(configuration not stated)", "inhibition": "-1.02%"}, {"compound": "O=C(OCc1cc(Cl)ccc1OC(F)F)c1cccnc1", "inhibition": "4.48%"}, {"compound": "CCOC(=O)[C@]12CCCC=C1N(Cc1ccc3c(c1)OCO3)C(=O)[C@H](CC(=O)N1CCN(C(=O)c3ccco3)CC1)C2", "inhibition": "5.36%"}, {"compound": "Cc1ccc(NC(=O)CCC(=O)c2ccc(Br)cc2)cc1", "inhibition": "4.03%"}, {"compound": "CC1(C(=O)NCc2ccc3c(c2)OCO3)CCN1C(=O)Cc1cccc2ccccc12", "note": "(configuration not stated)", "inhibition": "0.84%"}, {"compound": "CCN1CCN(CCNC(=O)c2ccc3c(c2)NC(=O)/C(=C\\c2cccc(Cl)c2)S3)CC1", "inhibition": "12.3%"}, {"compound": "O=C(CSc1nnc(-c2cccnc2)n1Cc1ccco1)c1ccc(Cl)cc1", "inhibition": "22.5% (active)"}, {"compound": "O=C(O)c1cnn2c(C(F)(F)F)cc(-c3ccccc3)nc12", "inhibition": "6.31%"}, {"compound": "O=C(/C=C/c1ccc(Cl)cc1Cl)c1cccnc1", "inhibition": "74.7% (active)"}, {"compound": "Cc1cccc(C(=O)Nc2ccc(Oc3cnccn3)cc2)c1", "inhibition": "3.4%"}, {"compound": "Cc1cc2c(c(=O)n1C)C(C(C)C)C(C#N)=C(N)O2", "note": "(configuration not stated)", "inhibition": "1.5%"}, {"compound": "COc1ccc(NC(=O)C(c2ccncc2)n2c(=O)c(-c3cc4ccccc4[nH]3)nc3ccccc32)cc1", "note": "(configuration not stated)", "inhibition": "-4.13%"}, {"compound": "CCC1(c2ccccc2)NC(=O)N(CC(=O)c2ccc3c(c2)OCO3)C1=O", "note": "(configuration not stated)", "inhibition": "6.66%"}, {"compound": "COC(=O)C1(C)NC(c2ccccc2OC)C2C(=O)N(c3ccccc3)C(=O)C21", "note": "(configuration not stated)", "inhibition": "69.3% (active)"}, {"compound": "C=CCNC(=O)/C=C/c1ccc(C(C)C)cc1", "inhibition": "-1.9%"}, {"compound": "COc1cc(OC)cc(C(=O)NNC(=O)CNC(=O)c2ccc(Br)o2)c1", "inhibition": "1.69%"}, {"compound": "COc1ccc(-n2cc(CNC3CCOCC3)c(-c3cccc(F)c3)n2)cc1", "inhibition": "24.7% (active)"}, {"compound": "CN(C)CCNC(=O)C(C(=O)c1ccccc1)n1ccccc1=O", "note": "(configuration not stated)", "inhibition": "-4.39%"}, {"compound": "O=C(Nc1ccc(S(=O)(=O)N2CCOCC2)cc1)C1CCN(S(=O)(=O)c2ccc(Cl)cc2)CC1", "inhibition": "-0.02%"}, {"compound": "Cc1ccc(C(=O)Cc2nnc(C)s2)cc1", "inhibition": "10.8%"}, {"compound": "O=NN(CCCl)C(=O)NCCc1cccc[n+]1[O-]", "inhibition": "1.74%"}, {"compound": "COc1ccc2c(c1)c(=Cc1ccc(N(C)C)cc1)c1cc(-c3ccccc3)[n+](C)n12", "inhibition": "30.2% (active)"}, {"compound": "Cc1ccc(-n2c(SCC(=O)Nc3ncc(Cl)cc3Cl)nc3ccccc32)cc1", "inhibition": "-7.45%"}, {"compound": "CCc1ccc(OC2(C)CCN(CCOc3ccc(C)cc3)C2)cc1", "note": "(configuration not stated)", "inhibition": "-1.92%"}, {"compound": "Cc1ccc(-n2nc(-c3ccco3)cc2C(=O)NCc2cccnc2)cc1", "inhibition": "36.3% (active)"}, {"compound": "O=C(Nc1nonc1-c1ccc(Cl)cc1)c1ccco1", "inhibition": "-2.13%"}, {"compound": "COc1ccccc1NC(=O)COC(=O)Cc1ccc(S(=O)(=O)N2CCCCC2)s1", "inhibition": "0.2%"}, {"compound": "CSc1sc(C(=O)NC(=O)NCc2cccnc2)c(C)c1-c1ccon1", "inhibition": "6.42%"}, {"compound": "CCCCCCN1CCN(C2CN(Cc3cn(CCCCCC)nn3)S(=O)(=O)C2)CC1", "note": "(configuration not stated)", "inhibition": "-2.61%"}, {"compound": "COc1ccc(-c2cnc3c(c2)C(=O)N([C@H](C)CO)C[C@@H](C)[C@H](CN(C)Cc2ccccc2)O3)cc1", "inhibition": "4.36%"}, {"compound": "Cc1ccc(Cc2c(-c3ccco3)nc3ccc(Cl)cn23)cc1", "inhibition": "54.8% (active)"}, {"compound": "COc1ccccc1NC(=O)CC(NCCN(C)C)C(=O)O", "note": "(configuration not stated)", "inhibition": "0.5%"}, {"compound": "Cn1c2c(c(=O)n(C)c1=O)C(c1cccc(F)c1)C(C#N)=C(N)O2", "note": "(configuration not stated)", "inhibition": "12.7%"}]}]}
